# In publication PMC5540273 (PLoS ONE, 2017):
# How the values were obtained:
# Details in all cases: concentration: 1 μM, replicates: in singlicate; n = 1
# TNIK = system: TNIK
# TNK1 = system: TNK1
# TNK2 = system: TNK2
# TNNI3K = system: TNNI3K
# TRKA = system: T1, TRKA
# T1 construct: gene NTRK1
# TRKB = system: TRKB
# TRKC = system: T2, TRKC
# T2 construct: gene NTRK3
# TRPM6 = system: TRPM6
# TSSK1B = system: TSSK1B
# TSSK3 = system: TSSK3
# TTK = system: TTK
# TXK = system: TXK
# [1] = system: TYK2(JH1domain-catalytic)
# [2] = system: TYK2(JH2domain-pseudokinase)
# TYRO3 = system: TYRO3
# ULK1 = system: ULK1
# ULK2 = system: ULK2
# ULK3 = system: ULK3
# VEGFR2 = system: T3, VEGFR2
# T3 construct: gene KDR
# VPS34 = system: T4, VPS34
# T4 construct: gene PIK3C3
# 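Further: KINOMEscan kinase panel screen.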
SMILES,%Inh (TNIK) [%],%Inh (TNK1) [%],%Inh (TNK2) [%],%Inh (TNNI3K) [%],%Inh (TRKA) [%],%Inh (TRKB) [%],%Inh (TRKC) [%],%Inh (TRPM6) [%],%Inh (TSSK1B) [%],%Inh (TSSK3) [%],%Inh (TTK) [%],%Inh (TXK) [%],%Inh [1] [%],%Inh [2] [%],%Inh (TYRO3) [%],%Inh (ULK1) [%],%Inh (ULK2) [%],%Inh (ULK3) [%],%Inh (VEGFR2) [%],%Inh (VPS34) [%]
COc1ccc(Nc2nccc(-c3cccc(NC(=O)c4cc5cc(F)ccc5[nH]4)c3)n2)cc1 [GSK1229782],84,0,16,0,52,36,47,33,22,35,13,17,41,47,23,16,0,23,4,33
O=C(Nc1n[nH]c2cc(-c3cccc(F)c3F)ccc12)C1CC1 [SB-733894],72,10,2,0,38,11,34,0,0,0,1,0,1,0,0,0,51,4,20,0
Cc1cccc(-c2nc(Nc3ccncc3)c3ccccc3n2)n1 [GW855857],29,39,0,20,0,0,0,0,0,0,10,11,8,40,0,0,0,8,0,52
Cn1ccc2ncnc(Oc3ccc(Nc4nc5ccccc5[nH]4)cc3)c21,0,0,0,0,0,0,0,100,0,0,2,0,0,0,0,0,0,0,0,0
Cc1cccc(-c2nc(Nc3cccc(C(N)=O)c3)c3ccccc3n2)n1 [GW876019],2,5,15,0,0,0,0,0,10,0,0,0,19,25,9,0,0,0,0,4
Cc1csc(-c2nc(Nc3ccncc3)c3ccccc3n2)n1 [GW869640],50,21,0,18,44,12,22,44,0,23,35,0,100,83,0,33,23,50,36,33
COc1ccc(Nc2nccc(NCCNC(=O)Nc3ccccc3F)n2)cc1 [GSK1379901],0,0,31,14,0,0,18,11,0,7,0,24,26,28,0,0,0,37,0,0
O=C1NC(=O)C(N2CCc3ccccc32)=C1c1ccccc1Cl [SB-373598],5,3,11,4,22,0,4,11,8,18,65,28,0,0,0,61,6,39,2,16
Clc1cc(Cl)cc(Nc2ccnc(Nc3cc(Cl)cc(Cl)c3)n2)c1 [GSK175726],0,0,12,6,19,0,0,0,0,10,0,0,0,0,0,0,0,0,12,0
COc1ccc(C2=C(Nc3cccc(C(=O)O)c3)C(=O)NC2=O)cc1 [SB-390765],0,5,6,0,47,0,22,0,8,0,10,21,0,0,22,16,8,28,21,33
